Results filed as inconclusive are left out. Active and inactive are the calls of the source. The calls were made as follows: active = hit-call score of the fitted dose curve at least 0.9, where 1 is the maximum; inconclusive = response in the unintended direction; inactive = score below 0.9.

The assay deals with Glucocorticoid receptor (Homo sapiens) (UniProt P04150). Kind of assay: ATG_GR_TRANS: Attagene TRANS-FACTORIAL HepG2 Assay for human Glucocorticoid Receptor (GR) (AID 2282978).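 Also: activators score as hits since higher reporter transcript over DMSO is fitted.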 The following applies: HepG2 Attagene TRANS GR reporter, mRNA transcription. How it is done: ATG_TRANS is a cell-based, multiplexed-readout assay that uses HepG2, a human liver cell line, with measurements taken at 24 hours after chemical dosing in a 24-well plate.ATG_GR_TRANS is one of 30 assay component(s) measured or calculated from the ATG_TRANS assay. It is designed to make measurements of mRNA induction, a form of inducible reporter, as detected with fluorescence intensity signals by Reverse transcription polymerase chain reaction (RT-PCR) and Capillary electrophoresis technology.Data from the assay component ATG_GR_TRANS was analyzed into 1 assay endpoint. This assay endpoint, ATG_GR_TRANS, was analyzed in the positive analysis fitting direction relative to DMSO as the negative control and baseline of activity. Using a type of inducible reporter, measures of mRNA for gain-of-signal activity can be used to understand the reporter gene at the transcription factor-level as they relate to the gene NR3C1. Furthermore, this assay endpoint can be referred to as a primary readout, because this assay has produced multiple assay endpoints where this one serves a reporter gene function. To generalize the intended target to other relatable targets, this assay endpoint is annotated to the nuclear receptor intended target family, where the subfamily is steroidal.
Sequence of Glucocorticoid receptor (Homo sapiens) (P04150 whole entry, looked up): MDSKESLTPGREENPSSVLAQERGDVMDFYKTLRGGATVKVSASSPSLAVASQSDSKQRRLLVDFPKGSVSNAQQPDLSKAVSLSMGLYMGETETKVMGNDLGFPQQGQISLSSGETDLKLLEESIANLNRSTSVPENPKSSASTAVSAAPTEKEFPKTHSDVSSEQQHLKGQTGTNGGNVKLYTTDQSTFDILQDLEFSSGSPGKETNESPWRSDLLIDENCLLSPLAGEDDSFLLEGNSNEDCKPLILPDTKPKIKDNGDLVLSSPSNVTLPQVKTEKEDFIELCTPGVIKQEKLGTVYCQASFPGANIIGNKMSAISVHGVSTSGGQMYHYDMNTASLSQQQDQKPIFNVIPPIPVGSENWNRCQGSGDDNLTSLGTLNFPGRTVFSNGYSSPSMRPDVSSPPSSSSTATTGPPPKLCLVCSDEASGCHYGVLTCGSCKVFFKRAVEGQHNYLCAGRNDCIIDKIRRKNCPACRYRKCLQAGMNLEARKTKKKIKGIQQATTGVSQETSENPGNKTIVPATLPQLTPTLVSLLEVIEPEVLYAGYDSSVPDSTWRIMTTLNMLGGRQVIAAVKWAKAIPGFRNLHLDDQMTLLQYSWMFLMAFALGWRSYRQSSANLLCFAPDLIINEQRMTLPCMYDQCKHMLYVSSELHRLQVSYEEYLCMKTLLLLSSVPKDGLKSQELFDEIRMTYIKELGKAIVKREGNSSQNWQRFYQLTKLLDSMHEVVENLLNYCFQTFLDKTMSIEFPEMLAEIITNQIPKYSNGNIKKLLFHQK
Human liver HepG2 cells are transiently transfected with multiple reporter transcription units (MRTUs) in 6-well plates using FuGene 6 reagent (Roche; 3 ml FuGene/1 mg DNA). The MRTU constructs are regulated by a cis-regulating element (promoter). […] A major difference between the CIS and TRANS system is that in CIS activities of endogenous TFs are measured, whereas the TRANS assay evaluates changes in activities of exogenous, chimeric NR-Gal4 proteins. […] At the end of 24 hour incubation, total RNA was isolated using TriZol reagent (Invitrogen). The isolated RNA is then reverse-transcribed using oligo(dT) primer and Mo-MLV reverse transcriptase (Invitrogen) with DNAse I (Ambion) treatment for 30 min. The one-tenth of the produced cDNA was amplified by PCR using Taq DNA polymerase (Invitrogen) and two reporter sequence-specific primers. The PCR products were fluorescently labeled by primer extension with 6-arboxyfluorescein (6-FAM) 5'-labeled reporter sequence-specific primer (2 min at 95 C, 20 s at 68 C and 10 min at 72 C) and these products were digested with 5U of HpaI (New England Biolabs) for 2h at 37 C. The fragments were purified using Qiaquick PCR columns (Qiagen), analyzed on an ABI 3130xL genetic analyzer (Applied Biosystems) with peak positions identified by using a set of X-rhodamine (ROX)-labeled MapMarker1000 molecular weight standards (BioVentures). The raw capillary electrophoresis data was processed using Attagraph software (Attagene).
Regarding `Oc1c(Cl)c(Cl)c(Cl)c(Cl)c1Cl`, the compound was classed as inactive.

For the compound `ClC1=C(Cl)[C@]2(Cl)[C@@H]3[C@@H](Cl)[C@H]4O[C@H]4[C@@H]3C1(Cl)C2(Cl)Cl`, the result was inactive.

Regarding `CN(C)CCO`, the outcome was inactive.

With `Cc1ccccc1O`, the outcome was inactive.

With `CC1=C2C[C@H]3[C@@H](CC=C4C[C@@H](O)CC[C@@]43C)[C@@H]2CC[C@]12O[C@@H]1C[C@H](C)CN[C@H]1[C@H]2C`, the result was inactive.

On to `O=S(=O)(O)C(F)(F)C(F)(F)C(F)(F)C(F)(F)C(F)(F)C(F)(F)F`, for which the outcome was inactive.

Turning to `Nc1ccc(-c2ccc(N)cc2)cc1`, the result was inactive.

As to `CC(c1ccc(O)cc1)(c1ccc(O)cc1)c1ccc(O)cc1`, the result was inactive.

With `O=C(NC(=O)c1cc(F)c(F)cc1Cl)Nc1cc(F)ccc1N1CCC(C(=O)O)CC1`, the outcome was inactive.

For `Oc1ccc(C(c2ccc(O)cc2)(C(F)(F)F)C(F)(F)F)cc1`, the outcome was inactive.

On to `CC(C)(c1ccccc1)c1ccc(O)cc1`, for which the call was inactive.

Consider `O=C(O)C(F)(F)C(F)(F)C(F)(F)C(F)(F)C(F)(F)C(F)(F)C(F)(F)C(F)(F)C(F)(F)F`, for which the compound was classed as inactive.

Take `Clc1ccc(C(Cl)(Cl)Cl)cc1`: the compound was called inactive.

Regarding `CCC(C)c1cc([N+](=O)[O-])cc([N+](=O)[O-])c1O` (configuration not stated), the compound was called inactive.

`CCCCCCOC(=O)c1ccccc1C(=O)OCCCCCC`: the outcome was inactive.

For the compound `OCC(O)CO`, the outcome was inactive.

Consider `O=C(O)C(F)(F)C(F)(F)C(F)(F)C(F)(F)C(F)(F)F`, for which the result was inactive.

For the compound `NS(=O)(=O)C(F)(F)C(F)(F)C(F)(F)C(F)(F)C(F)(F)C(F)(F)C(F)(F)C(F)(F)F`, the call was inactive.

With `O=C(N[C@H]1CN2CCC1CC2)c1cc2ccoc2cn1`, the call was inactive.

`c1ccc(-c2ccccc2)cc1`: the result was inactive.

Take `Clc1ccc(Cl)cc1`: the call was inactive.

On to `O=S(=O)(O)C(F)(F)C(F)(F)C(F)(F)C(F)(F)F`, for which the compound was classed as inactive.

As to `Clc1ccc(C(c2ccccc2Cl)C(Cl)(Cl)Cl)cc1` (configuration not stated), the compound was classed as inactive.

Regarding `CCC(=O)O[C@H]1CC[C@H]2[C@@H]3CCC4=CC(=O)CC[C@]4(C)[C@H]3CC[C@]12C`, the outcome was inactive.

Turning to `Cc1ccc(O)c(C)c1`, the outcome was inactive.

For the compound `CCOC(=O)C(O)(c1ccc(Cl)cc1)c1ccc(Cl)cc1`, the outcome was inactive.

Regarding `Sc1ccccc1`, the compound was classed as inactive.

Take `C[C@]12CCC(=O)C=C1CC[C@@H]1[C@@H]2CC[C@@]2(C)[C@H]1CC[C@]2(C)O`: the compound was classed as inactive.

For `Cc1cccc(C)c1N`, the compound was called inactive.

For `Cc1cc(O)ccc1Cl`, the compound was called inactive.

In the case of `ClC1=C(Cl)[C@]2(Cl)[C@@H]3[C@@H]4C[C@@H]([C@H]5O[C@@H]45)[C@@H]3[C@@]1(Cl)C2(Cl)Cl`, the result was inactive.

Regarding `CC#Cc1cc(C)nc(Nc2ccccc2)n1`, the result was inactive.

With `ClC(Cl)=C(c1ccc(Cl)cc1)c1ccc(Cl)cc1`, the compound was classed as inactive.

As to `COc1ccc(O)c(C(C)(C)C)c1`, the compound was classed as inactive.

In the case of `O=C(O)C(F)(F)C(F)(F)C(F)(F)C(F)(F)C(F)(F)C(F)(F)C(F)(F)C(F)(F)F`, the result was inactive.

With `Nn1cnnc1`, the result was inactive.

On to `ClC1=C(Cl)[C@]2(Cl)[C@@H]3[C@H]4C[C@H]([C@@H]5O[C@H]45)[C@@H]3[C@@]1(Cl)C2(Cl)Cl`, for which the compound was classed as inactive.

Values taken from PubChem BioAssay (EPA / NIEHS).
